Source: PubChem
Shiga inhibitor – A qHTS for Small Molecule Inhibitors of Shiga Toxin; Vero cells, Shiga toxin protein synthesis inhibition reporter; inhibition, % at 38.7 µM; 9.2% of 290,000 active; AID 2315, 2010; in the data active = inhibition mostly above about 28%, no sharp cut-off; inactive = mostly below about 43%; also: 0% is about no effect
NS1 inh – qHTS Assay for Inhibitors of Influenza NS1 Protein Function. Potency, µM (doses to about 46.1 µM), without a hit: at the top dose activity, positive = more growth. 0.4% of 270,000 active. AID 2326, 2010; also: potency is read from the fitted curve at half-maximal effect; actives are rising curves; nearly all actives have a fitted effect of over 50% in size
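Compounds were scored for reversing the slow growth caused by influenza A NS1 in S. cerevisiae, measured by optical density at 600 nm. Assay medium contained 2% galactose at pH 6.0; NS1-free yeast of the same strain were the positive control.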
CHX counter – Cycloheximide Counterscreen for Small Molecule Inhibitors of Shiga Toxin | cell reporter, cycloheximide protein synthesis inhibition counterscreen | AID 2314, 2010 | max response, % | 12% of 300,000 active; in the data active = max response mostly above about 13%, no sharp cut-off; inactive = mostly below about 14%; also: read at 38.3 µM for the half of the compounds with a filed dose; 0% is about no effect
TbPYK inhibitor – qHTS of Trypanosoma Brucei Inhibitors; pyruvate kinase (Trypanosoma brucei), Q57TT1; TbPYK enzyme, Kinase-Glo Plus ATP luminescence, 45 min; Potency, µM (highest dose often 76.8 µM), for inactives: at the top dose activity, negative = inhibition, hits mostly inhibitors; 0.12% of 410,000 active; active = well fitted curve in the direction sought with a large enough effect; an effect the other way counts as inactive or inconclusive; also: potency is read from the fitted curve at half-maximal effect; % is scaled to controls: 0 for no effect and ±100 for the full control effect; nearly all actives have a fitted effect of over 50% in size
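Activity of T. brucei pyruvate kinase was followed by Kinase-Glo Plus luminescence after the enzyme reacted 45 min at room temperature with 130 uM ADP (final) and substrate. Test compounds were added before ADP at multiple concentrations.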
SARS PLpro yeast – qHTS of Yeast-based Assay for SARS-CoV PLP | Potency, µM (titrated, usually from 32.9 µM), inactives show top-dose activity, positive = growth rescue, most hits filed as activators | S. cerevisiae expressing SARS-CoV PLpro, growth rescue | AID 485353, 2010 | 0.19% of 330,000 active; also: potency is read from the fitted curve at half-maximal effect; 0% is about no effect; nearly all actives have a fitted effect of over 55% in size
LmPK inhibitor – qHTS Assay for Inhibitors of Leishmania Mexicana Pyruvate Kinase (LmPK); Q27686; purified LmPK, Kinase-Glo ATP luminescence, 1 h; Potency, µM (titrated, usually from 57.5 µM), for the others: at the top dose activity change, negative = inhibition, actives largely listed as inhibitors; 0.37% of 290,000 active; AID 1721, 2009; active = well fitted curve in the direction sought with a large enough effect; an effect the other way counts as inactive or inconclusive; also: potency is read from the fitted curve at half-maximal effect; % is scaled to controls: 0 for no effect and ±100 for the full control effect
Target sequence (Q27686 whole entry, looked up): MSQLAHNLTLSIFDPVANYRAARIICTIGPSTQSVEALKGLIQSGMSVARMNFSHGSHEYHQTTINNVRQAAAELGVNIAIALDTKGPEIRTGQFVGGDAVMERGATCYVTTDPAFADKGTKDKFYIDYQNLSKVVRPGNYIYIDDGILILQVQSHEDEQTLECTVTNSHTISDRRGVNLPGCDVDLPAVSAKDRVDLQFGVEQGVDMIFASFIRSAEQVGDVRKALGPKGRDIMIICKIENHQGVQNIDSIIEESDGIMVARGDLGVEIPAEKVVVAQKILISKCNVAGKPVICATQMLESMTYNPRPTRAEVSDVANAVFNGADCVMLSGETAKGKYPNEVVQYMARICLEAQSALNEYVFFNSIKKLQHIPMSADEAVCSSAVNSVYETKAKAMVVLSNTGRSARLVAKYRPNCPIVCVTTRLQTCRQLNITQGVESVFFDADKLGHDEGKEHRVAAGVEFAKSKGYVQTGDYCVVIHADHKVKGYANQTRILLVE
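Pyruvate kinase activity monitored as ATP production (luciferase luminescence). Conditions: 0.1 nM enzyme, 0.5 mM PEP, 0.1 mM ADP, 1 h, RT; normalized against uninhibited and no-enzyme wells.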
Starred values were filed as active, the others as inactive; ? = inconclusive; / = no result shown; + = active, no number. Only a selection was taken, and hits are over-represented in it overall. Unless noted, calls follow the shape of the full dose curve.

SMILES	Shiga inhibitor	NS1 inh	CHX counter	TbPYK inhibitor	SARS PLpro yeast	LmPK inhibitor
N#CCCN(Cc1ccccc1)C(CCc1ccccc1)C(=O)NC1CCCCC1 (centres undefined)	/	/	/	2%	/	/
Cc1ccsc1/C=N/n1cnc2sc(C)c(C)c2c1=O	32	-111%	16*	-10%	1%	-8%
Cc1cc(C=C2C(=O)NC(=S)NC2=O)c(C)n1-c1ccc2c(c1)OCO2	24*	?	39*	?	-10%	-25%
Cc1ccc2nc(-c3ccc(NC(=O)CN(c4ccccc4C)S(C)(=O)=O)cc3)sc2c1	95*	-3%	61*	1%	-3%	0%
COCCCN(C(=S)NC(=O)C12CC3CC(CC(C3)C1)C2)c1c(N)n(Cc2ccccc2)c(=O)[nH]c1=O	10	-19%	-4	-10%	-1%	1%
O=S(=O)(c1ccc2c(c1)OCCO2)N1CCN(S(=O)(=O)c2c(F)ccc(O)c2F)CC1	5	/	3	/	/	/
Cc1ccc(C(=O)/C=C/C(=O)O)cc1	6	-20%	7	?	-34%	-2%
CCC(=O)Nc1nc2ccc(NC(C)=O)cc2s1	47	-1%	33*	5%	-7%	0%
CC(C)(C)c1cc(C(=O)NNc2cc(C(F)(F)F)ccc2Cl)n(Cc2ccccc2)n1	43*	2%	28*	3%	-2%	4%
O=C(CC(SCCO)c1ccc2c(c1)OCO2)c1cccs1 (centres undefined)	59	-22%	29*	-31%	7%	-23%
O=C(Nc1ccc(CN2CCOCC2)cc1)c1cccc(F)c1	81*	-2%	52*	1%	11%	-9%
Cc1ccc2ccccc2c1COC(=O)c1nonc1N	-12	-98%	-2	-8%	-10%	2%
O=S1(=O)[C@H]2C[C@@H]3C=C[C@@]2(CN1Cc1cccc(C(F)(F)F)c1)O3	14	-6%	12*	-1%	1%	-1%
COc1ccc(C2=Nn3c(nnc3-c3ccc(OC)c(OC)c3)SC2)c(OC)c1	22	/	-2	/	/	/
COc1cccc(/C=C/C(=O)Nc2ccc3nc4n(c(=O)c3c2)CCCC4)c1OC	42*	/	23	3%	1%	19%
O=C(Nc1nc2ccccc2s1)c1cc2c(s1)-c1ccccc1OC2	30	5%	-1	-8%	2%	-2%
CN1C(=O)NC(=O)/C(=C/c2ccc([N+](=O)[O-])s2)C1=O	-2	-63%	-3	14µM*	-7%	-16%
Cn1nnnc1SCc1cccc(CSc2nnnn2C)n1	14	4%	-5	-5%	4%	1%
CCC(CC)=C(C#N)C(=O)NC1CCCCC1	2	6%	6	-11%	19%	-1%
CCc1ccc(/C(C)=N/NC(=O)c2ccccn2)cc1	46	/	21*	1%	3%	-1%
Cc1cc(C)cc(SCc2noc(C(=O)NCCC(C)C)c2C(=O)NCCC(C)C)c1	/	/	/	1%	/	/
CC1CCN(CCCOc2ccc(Cl)cc2Br)CC1	73*	/	26*	12%	-4%	8%
O=C(O)c1c(NC(=O)N2CCOCC2)sc2c1CCCC2	29	-1%	13*	-13%	-8%	-2%
CC(=O)Cc1nsc(Nc2ccccc2)n1	20	-2%	12	-3%	9%	4%
Oc1ccc(/C=C/c2ccnc3ccccc23)cc1	109*	-3%	111*	-6%	-2%	-1%
SMILES	Shiga inhibitor	NS1 inh	CHX counter	TbPYK inhibitor	SARS PLpro yeast	LmPK inhibitor
COc1ccc(C(=O)C[n+]2ccc3ccccc3c2C)cc1	94*	-4%	45*	4%	-2%	0%
COc1ccc(Cl)cc1NC(=O)c1nn(C)c2c1CS(=O)(=O)c1ccccc1-2	/	/	/	0%	/	/
CC(C)Cc1nnc(NC(=O)CSc2ccccn2)s1	19	-12%	23*	-7%	6%	5%
Cc1cc(C)c(C(=O)/C=C/c2ccc(C(C)C)cc2)c(=O)[nH]1	-10	-65%	-3	1%	-8%	-2%
CNc1ccc(Br)cc(C(=O)/C=C/c2ccc(OC)cc2)c1=O	+	?	21*	-15%	20%	1%
O=C(Nc1cc(F)c(Br)cc1F)c1ccc(Cl)cc1	111*	2%	34*	-6%	-1%	3%
Cc1ccc(CSc2nc3ccc(NC(=O)COc4ccc(F)cc4)cc3s2)cc1	/	/	/	-4%	/	/
COCCN1C[C@@H](CO)O[C@@H](n2cnc3c(NCc4ccc(F)cc4)ncnc32)C1	/	/	/	-8%	/	/
O=C(Nc1ccc2nc3ccccc3nc2c1)c1ccccc1	25*	-9%	40*	-12%	-56%	4%
COc1cc(Cl)cc(/C=C/c2ccc3cccc(O)c3n2)c1OC	11	0%	6	-6%	1%	7%
Cc1cccc(-c2noc(CSc3ccccc3)n2)c1	67*	2%	44*	-8%	-7%	-6%
CC(C)C[C@H]1CN([C@@H](Cc2ccccc2)CN2CCC[C@H]2CN2C(=O)C(=O)NC[C@@H]2Cc2ccc(O)cc2)C(=O)C(=O)N1CCc1ccccc1	/	/	/	3%	/	/
CC(=O)c1cnc2nc(SCc3cccc(C)c3)nn2c1C	9	-7%	9.4*	8%	1%	3%
CCOC(=O)c1ccc(NC(=O)CN2C(=O)CSC2=O)cc1	59	3%	23*	?	4%	7%
CCC(=O)Nc1ccc(NC(=O)c2ccccc2)nc1	70*	0%	25*	-11%	-1%	?
COc1ccccc1-c1nc(SCc2ccccn2)n[nH]1	76*	-14%	41*	-13%	-5%	-2%
N#Cc1ccccc1Sc1ccccc1C(=O)NCC(c1ccco1)N1CCCC1 (centres undefined)	/	/	/	-2%	-2%	/
CC(O)c1nc2ccccc2n1CC(=O)Nc1ccc2c(c1)OCCO2 (centres undefined)	27	/	27*	1%	2%	1%
O=C(NCC(c1ccco1)N1CCCCC1)c1cc2c(s1)CCCC2 (centres undefined)	/	/	/	2%	6%	/
CC(=O)Nc1cccc(-c2cn3ccccc3n2)c1	40	-3%	39	6%	-1%	-2%
COc1ccccc1N1CCN(C(=O)c2ccc3nc(-c4ccco4)c(-c4ccco4)nc3c2)CC1	22	14µM*	-3	?	15%	9%
Cc1cc(C(=O)NCc2csc(-c3ccccc3)n2)no1	95*	-34%	51*	-4%	-6%	-7%
O=C(CCN1C(=O)c2ccccc2S1(=O)=O)NCc1ccc(F)cc1	/	/	/	1%	4%	/
CCN(Cc1ccccc1)C(=O)COc1ccccc1	/	-9%	1	-3%	-3%	-2%
O=C(O)CC1(CC(=O)NCc2ccncc2)CCCCC1	-9	7%	-1	0%	1%	5%
Cc1nn(-c2ccccc2)c2sc(C(=O)Nc3ccc(Cl)cc3Cl)cc12	/	/	/	0%	/	/
